The values below come from PubChem BioAssay AID2546 (National Center for Advancing Translational Sciences (NCATS), 2010).

The structures appear in SMILES notation. Screen size: about 310,000 compounds; about 11,000 (3.5%) were called active. Inconclusive results (about 8%) are left out. This excerpt belongs to a sample that is enriched for actives. A number with no mark means an inactive call. Calls come from the whole dose curve; as a rule, active = well fitted inhibition curve with a large enough effect; inconclusive = small, poorly fitted or top-dose-only effect, or effect the other way; inactive = flat fitted curve, though single readings scatter.
% is set by controls: 0 for no effect and ±100 for the full control effect; potency is the fitted concentration of half-maximal effect.

The test is described as follows: VP16 counterscreen qHTS for inhibitors of ROR gamma transcriptional activity.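 Note: Gal4-VP16 expression switched on by copper sulfate through the metallothionein promoter; nearly all actives have a fitted effect of over 50% in size.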 The conditions noted are these: Drosophila S2 Gal4-VP16 UAS-luciferase, luminescence, 20 h; series mostly up to 53.6 µM; activity, negative = inhibition: at the top concentration.
Consider `COc1ccccc1NC(=O)/C=C/C(=O)O`, for which the Potency result was “inactive”. Take `O=C(NC(=S)Nc1ccc(NC(=O)c2cccs2)cc1)c1ccc([N+](=O)[O-])cc1`: the “activity, negative = inhibition” value was -16.7%. Same read-out and setting: under `Clc1cccc(Cl)c1OCCOCCNCc1ccccc1` stands -8.4%. As for `O=C(O)c1ccccc1C(=O)Nc1nc(-c2ccccc2)cs1`, the “activity, negative = inhibition” value is 0.0927%.

Regarding `Cn1nccc1/C=N\NC(=O)c1ccc(Cl)cc1`, the “activity, negative = inhibition” value was -8.81%. Regarding `CCOC(=O)c1ccccc1NS(=O)(=O)c1c(C)nc2sccn2c1=O`, the “activity, negative = inhibition” value is -4.73%.

With `CCCCNC(=O)c1ccc(-n2c(=S)[nH]c3ccccc3c2=O)cc1`, the “activity, negative = inhibition” value was 14.8%. Turning to `CCC1CCCCN1C(=S)Nc1ccc(S(=O)(=O)Nc2ncccn2)cc1` (centres undefined), the “activity, negative = inhibition” value is -18.2%.

In the case of `CC(C)(C)Nc1nc(-c2ccccn2)nc2ccccc12`, the Potency was 3.98 µM (active).

On to `COc1ccc(-c2nc3ccccc3c(=O)n2CCc2ccc(O)cc2)cc1`, for which the “activity, negative = inhibition” value was 4.13%. With `CC(C)C[C@H](NC(=O)C1CC(=O)N(c2ccc3c(c2)OCCO3)C1)C(=O)NC1CCCC1` (some centres undefined), the “activity, negative = inhibition” value is 0.409%. As for `CC(=O)c1c(C)[nH]c(C(=O)COC(=O)c2cccc(S(=O)(=O)N(C)c3ccccc3)c2)c1C`, the Potency was 5.62 µM (active). Turning to `O=C(CSc1nc2ccccc2s1)Nc1ccc(C(=O)O)cc1`, the “activity, negative = inhibition” value is -0.471%. On the same count and under the same terms, then `CCc1nn(CCCC(=O)Nc2ccc(C)c(C)c2)c(=O)c2cc3occc3n12`, with -2.24%; and `CN1CCN(C(=O)CCc2nc(-c3ccc(Cl)cc3)no2)CC1`, with 20.9%. For the molecule `Cc1cc(NC(=O)CSc2nc(=O)cc(N)n2-c2ccc(F)cc2)no1`, the “activity, negative = inhibition” value was 8.25%. The same measure, in the same setting: then `COc1ccc(C(C)NC(=O)C23CC4CC(CC(C4)C2)C3)cc1` (centres undefined), with -3.97%. Regarding `O=C(NC(Nc1nc2ccc([N+](=O)[O-])cc2s1)(C(F)(F)F)C(F)(F)F)c1ccccc1`, the Potency was 2.82 µM (active). With `O=C(Nc1ccccc1N1CCCCC1)c1cccc(F)c1`, the “activity, negative = inhibition” value was 4.09%. Take `O=C1OC2(CCCCC2)CC2=C1C1O[C@](c3ccsc3)(Cc3ccccc31)O2`: the activity, negative = inhibition was -4.71% [at 10 µM]. As for `O=S(=O)(c1ccc(Br)cc1)c1nc(-c2ccccc2)oc1N1CCOCC1`, the “activity, negative = inhibition” value was 7.68%. Take `O=C(C1CC(=O)N(c2ccc(Br)cc2)C1)N1CCCC1` (centres undefined): the “activity, negative = inhibition” value is 2.91%. `Cc1cccc(NC(=O)c2sc(-c3ccccc3)nc2-c2ccc([N+](=O)[O-])cc2)c1`: the “activity, negative = inhibition” value was 8.36%. `Cc1ccc(C)c(N2CCN(C(=O)CCCCCn3c(=S)[nH]c4ccc(N5CCOCC5)cc4c3=O)CC2)c1`: the Potency was 5.62 µM (active). On to `CCOc1cc2[nH]c(=S)n(Cc3ccc(C(=O)NCCOC)cc3)c(=O)c2cc1OCC`, for which the “activity, negative = inhibition” value is -3.44%.

`CCCCN1C(=O)/C(=C2/Sc3ccc(Cl)cc3N2CC)SC1=S`: the “activity, negative = inhibition” value is -3.93%. On to `COc1ccc(OCc2cc(C(=O)NCC3(C)COC3)no2)c(Cl)c1`, for which the “activity, negative = inhibition” value is 22.6%. Still for that read-out and setting: then `O=C(O)c1ccc(/C=N/NC(=O)c2ccc(Br)cc2)cc1`, with -3.08%.

In the case of `Cc1cc(C(=O)CSc2nc(N)cc(=O)[nH]2)c(C)n1-c1cccc(F)c1`, the Potency was 17.8 µM (active).
